# About 79,000 compounds went through this panel and 15% of them were active in at least one assay; those are over-represented in the sample as a whole. A number with no mark means an inactive call. The source made the active and inactive calls. No stated cut-off is given here; in the data, active means growth inhibition above about 70%; inactive means the rest.
# What was measured:
# [1] = NCI Yeast Anticancer Drug Screen. Data for the rad52 strain (AID 147);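 further: 0% = growth of vehicle-treated control cultures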; details: S. cerevisiae rad52 mutant growth inhibition, active compounds read high
# Outline: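 The repair-mutant yeast strain was incubated with compounds, then growth was read and inhibition derived relative to vehicle.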
# [2] = NCI Yeast Anticancer Drug Screen. Data for the wt1 strain (AID 149);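 further: 0% = growth of vehicle-treated wt1 cultures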; details: S. cerevisiae wt1 strain (SPY 50644) growth inhibition, active compounds read high
# Outline: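 The wt1 strain was treated with compounds, and growth was compared with vehicle-treated cultures to give inhibition.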
# [3] = NCI Yeast Anticancer Drug Screen. Data for the rad50EPP+ strain (AID 151);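 further: 0% = growth of vehicle-treated control cultures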; details: S. cerevisiae rad50 mutant strain, active compounds read high
# Outline: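 Vehicle-normalised growth inhibition; rad50EPP+ yeast strain, altered in DNA damage repair, compound-treated.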
# [4] = NCI Yeast Anticancer Drug Screen. Data for the mgt1 strain (AID 153); details: S. cerevisiae mgt1 mutant growth inhibition, active compounds read high
# Outline: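 Vehicle-normalized growth inhibition is determined in mgt1 yeast, a strain selected for a defined alteration in DNA repair or cell cycle control.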
# [5] = NCI Yeast Anticancer Drug Screen. Data for the rad50 strain (AID 155);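 further: 0% = growth of vehicle-only cultures of the same strain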; details: S. cerevisiae rad50 strain growth inhibition, active compounds read high
# Outline: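 Cells are treated with compound, grown, and their growth is then scored against vehicle-only cultures of the same repair-deficient yeast strain.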
# [6] = NCI Yeast Anticancer Drug Screen. Data for the mec2-1 strain (AID 157); details: S. cerevisiae mec2-1 strain, active compounds read high
# Outline: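 Mutant yeast (mec2-1) grown with compound; growth inhibition relative to vehicle control reported.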
# [7] = NCI Yeast Anticancer Drug Screen. Data for the rad14 strain (AID 159);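 further: 0% = growth of vehicle-treated control cultures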; details: S. cerevisiae rad14 strain growth inhibition, active compounds read high
# Outline: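 Readout: yeast growth inhibition, referenced to vehicle-only cultures. Strain bears a defined alteration in DNA damage repair.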
# [8] = NCI Yeast Anticancer Drug Screen. Data for the sgs1 mgt1 strain (AID 161);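 further: 0% = growth of cultures given vehicle only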; details: S. cerevisiae sgs1 mgt1 strain, active compounds read high
# Outline: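 Yeast cells carrying a defined DNA-repair defect were exposed to test compounds. Growth inhibition was measured relative to vehicle-treated controls.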
# [9] = NCI Yeast Anticancer Drug Screen. Data for the CLN2oe strain (AID 163);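 further: 0% = growth of vehicle-only control cultures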; details: S. cerevisiae CLN2oe strain, active compounds read high
# Outline: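 Compounds are applied to yeast harbouring a defined cell-cycle control change; reduced growth compared with vehicle-treated controls gives the value.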
# [10] = NCI Yeast Anticancer Drug Screen. Data for the cln2 rad14 strain (AID 165);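 further: 0% = growth equal to vehicle treated cultures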; details: S. cerevisiae cln2 rad14 strain, active compounds read high
# Outline: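 Readout is yeast growth inhibition versus vehicle-treated controls, using a strain with cln2 and rad14 alterations exposed to compound.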
# [11] = NCI Yeast Anticancer Drug Screen. Data for the bub3 strain (AID 167); details: S. cerevisiae bub3 mutant strain, active compounds read high
# Outline: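 Part of a panel of yeast mutants defective in DNA damage repair or cell cycle regulation. Each strain is grown with compound, and inhibition is calculated relative to solvent-treated cultures.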
# [12] = NCI Yeast Anticancer Drug Screen. Data for the mlh1 strain (AID 171);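 further: 0% = growth of vehicle-treated control cultures of the same strain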; details: S. cerevisiae mlh1 strain growth inhibition, active compounds read high
# Outline: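 Measured: yeast growth. Reference: vehicle-treated controls. Organism: strain with a defined alteration affecting DNA damage repair or cell cycle control, treated with compound.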
# [13] = NCI Yeast Anticancer Drug Screen. Data for the sgs1 strain (AID 173);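 further: 0% = growth of vehicle-only control cultures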; details: S. cerevisiae sgs1 mutant, active compounds read high
# Outline: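 Each compound was added to cultures of the altered yeast strain. Growth was recorded, and inhibition was derived by comparison with vehicle controls.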
# [14] = NCI Yeast Anticancer Drug Screen. Data for the mlh1 rad18 strain (AID 175); details: S. cerevisiae mlh1 rad18 strain growth inhibition, active compounds read high
# Outline: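 Genetically defined yeast (DNA repair-deficient) exposed to compounds; growth inhibition determined relative to vehicle.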
# [15] = NCI Yeast Anticancer Drug Screen. Data for the rad18 strain (AID 177); details: S. cerevisiae rad18 mutant growth inhibition, active compounds read high
# Outline: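 Vehicle-treated cultures served as the baseline for scoring compound-induced growth inhibition in DNA-repair-mutant yeast.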
# [16] = NCI Yeast Anticancer Drug Screen. Data for the wt2 strain (AID 169);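 further: 0% = growth of vehicle-treated yeast cultures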; details: S. cerevisiae wt2 strain growth inhibition, active compounds read high
# Outline: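 Against vehicle-treated controls, the growth of yeast exposed to each compound was compared, and the inhibition was recorded.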
# [17] = at 5.0 µM (retest, dose inferred, filed as 0.5)
# [18] = at 50.0 µM (retest, dose inferred, filed as 5.0)
compound,measurement,setting,value
BrCc1cccc2ccc3cccc(CBr)c3c12,growth inhibition,[1]; at 1.2 µM,-3%
same,growth inhibition,[1]; at 3.7 µM,-4%
same,growth inhibition,[1]; at 11.0 µM,-1%
same,growth inhibition,[1]; at 33.0 µM,2%
same,growth inhibition,[1]; at 100.0 µM,10%
same,growth inhibition,[2]; at 1.2 µM,-3%
same,growth inhibition,[2]; at 3.7 µM,-3%
same,growth inhibition,[2]; at 11.0 µM,-4%
same,growth inhibition,[2]; at 33.0 µM,-8%
same,growth inhibition,[2]; at 100.0 µM,-7%
same,growth inhibition,[3]; at 1.2 µM,-4%
same,growth inhibition,[3]; at 3.7 µM,0%
same,growth inhibition,[3]; at 11.0 µM,12%
same,growth inhibition,[3]; at 33.0 µM,18%
same,growth inhibition,[3]; at 100.0 µM,24%
same,growth inhibition,[4]; at 1.2 µM,2%
same,growth inhibition,[4]; at 3.7 µM,0%
same,growth inhibition,[4]; at 11.0 µM,1%
same,growth inhibition,[4]; at 33.0 µM,-2%
same,growth inhibition,[4]; at 100.0 µM,3%
same,growth inhibition,[5]; at 1.2 µM,-3%
same,growth inhibition,[5]; at 3.7 µM,-3%
same,growth inhibition,[5]; [17],-1%
same,growth inhibition,[5]; at 11.0 µM,0%
same,growth inhibition,[5]; at 33.0 µM,1%
same,growth inhibition,[5]; [18],85% (active)
same,growth inhibition,[5]; at 50.0 µM,66.3%
same,growth inhibition,[5]; at 100.0 µM,10%
same,growth inhibition,[6]; at 1.2 µM,-2%
same,growth inhibition,[6]; at 3.7 µM,-1%
same,growth inhibition,[6]; [17],-5%
same,growth inhibition,[6]; at 11.0 µM,-2%
same,growth inhibition,[6]; at 33.0 µM,-3%
same,growth inhibition,[6]; [18],97% (active)
same,growth inhibition,[6]; at 50.0 µM,21.8%
same,growth inhibition,[6]; at 100.0 µM,-2%
same,growth inhibition,[7]; at 1.2 µM,-2%
same,growth inhibition,[7]; at 3.7 µM,-2%
same,growth inhibition,[7]; at 11.0 µM,-2%
same,growth inhibition,[7]; at 33.0 µM,-2%
same,growth inhibition,[7]; at 100.0 µM,2%
same,growth inhibition,[8]; [17],-3%
same,growth inhibition,[8]; [18],85% (active)
same,growth inhibition,[8]; at 50.0 µM,72% (active)
same,growth inhibition,[9]; at 1.2 µM,-2%
same,growth inhibition,[9]; at 3.7 µM,0%
same,growth inhibition,[9]; at 11.0 µM,-3%
same,growth inhibition,[9]; at 33.0 µM,-13%
same,growth inhibition,[9]; at 100.0 µM,-12%
same,growth inhibition,[10]; [17],-15%
same,growth inhibition,[10]; [18],21%
same,growth inhibition,[10]; at 50.0 µM,-24%
same,growth inhibition,[11]; at 1.2 µM,-12%
same,growth inhibition,[11]; at 3.7 µM,-14%
same,growth inhibition,[11]; [17],4%
same,growth inhibition,[11]; at 11.0 µM,-8%
same,growth inhibition,[11]; at 33.0 µM,-11%
same,growth inhibition,[11]; [18],50%
same,growth inhibition,[11]; at 50.0 µM,65%
same,growth inhibition,[11]; at 100.0 µM,-6%
same,growth inhibition,[12]; at 1.2 µM,-3%
same,growth inhibition,[12]; at 3.7 µM,-3%
same,growth inhibition,[12]; at 11.0 µM,-2%
same,growth inhibition,[12]; at 33.0 µM,-2%
same,growth inhibition,[12]; at 100.0 µM,1%
same,growth inhibition,[13]; at 1.2 µM,-3%
same,growth inhibition,[13]; at 3.7 µM,-3%
same,growth inhibition,[13]; at 11.0 µM,-4%
same,growth inhibition,[13]; at 33.0 µM,-3%
same,growth inhibition,[13]; at 100.0 µM,-1%
same,growth inhibition,[14]; [17],-1%
same,growth inhibition,[14]; [18],96% (active)
same,growth inhibition,[14]; at 50.0 µM,73.5% (active)
same,growth inhibition,[15]; at 1.2 µM,-4%
same,growth inhibition,[15]; at 3.7 µM,0%
same,growth inhibition,[15]; at 11.0 µM,-1%
same,growth inhibition,[15]; at 33.0 µM,0%
same,growth inhibition,[15]; at 100.0 µM,11%
CCc1ccc(NS(=O)(=O)c2ccccc2)c([N+](=O)[O-])c1,growth inhibition,[1]; at 1.2 µM,2%
same,growth inhibition,[1]; at 3.7 µM,2%
same,growth inhibition,[1]; at 11.0 µM,11%
same,growth inhibition,[1]; at 33.0 µM,30%
same,growth inhibition,[1]; at 100.0 µM,76% (active)
same,growth inhibition,[2]; at 1.2 µM,1%
same,growth inhibition,[2]; at 3.7 µM,6%
same,growth inhibition,[2]; at 11.0 µM,2%
same,growth inhibition,[2]; at 33.0 µM,5%
same,growth inhibition,[2]; at 100.0 µM,46%
same,growth inhibition,[3]; at 1.2 µM,10%
same,growth inhibition,[3]; at 3.7 µM,18%
same,growth inhibition,[3]; at 11.0 µM,36%
same,growth inhibition,[3]; at 33.0 µM,53%
same,growth inhibition,[3]; at 100.0 µM,75% (active)
same,growth inhibition,[5]; at 1.2 µM,3%
same,growth inhibition,[5]; at 3.7 µM,5%
same,growth inhibition,[5]; [17],2%
same,growth inhibition,[5]; at 11.0 µM,5%
same,growth inhibition,[5]; at 33.0 µM,22%
same,growth inhibition,[5]; [18],39%
same,growth inhibition,[5]; at 50.0 µM,37.2%
same,growth inhibition,[5]; at 100.0 µM,72% (active)
same,growth inhibition,[6]; at 1.2 µM,1%
same,growth inhibition,[6]; at 3.7 µM,8%
same,growth inhibition,[6]; [17],6%
same,growth inhibition,[6]; at 11.0 µM,14%
same,growth inhibition,[6]; at 33.0 µM,27%
same,growth inhibition,[6]; [18],39%
same,growth inhibition,[6]; at 50.0 µM,55%
same,growth inhibition,[6]; at 100.0 µM,81% (active)
same,growth inhibition,[7]; at 1.2 µM,2%
same,growth inhibition,[7]; at 3.7 µM,5%
same,growth inhibition,[7]; at 11.0 µM,6%
same,growth inhibition,[7]; at 33.0 µM,11%
same,growth inhibition,[7]; at 100.0 µM,82% (active)
same,growth inhibition,[8]; [17],8%
same,growth inhibition,[8]; [18],54%
same,growth inhibition,[8]; at 50.0 µM,70.7% (active)
same,growth inhibition,[9]; at 1.2 µM,-2%
same,growth inhibition,[9]; at 3.7 µM,-2%
same,growth inhibition,[9]; at 11.0 µM,3%
same,growth inhibition,[9]; at 33.0 µM,17%
same,growth inhibition,[9]; at 100.0 µM,73% (active)
same,growth inhibition,[10]; [17],0%
same,growth inhibition,[10]; [18],20%
same,growth inhibition,[10]; at 50.0 µM,47.5%
same,growth inhibition,[11]; at 1.2 µM,-3%
same,growth inhibition,[11]; at 3.7 µM,4%
same,growth inhibition,[11]; [17],-3%
same,growth inhibition,[11]; at 11.0 µM,7%
same,growth inhibition,[11]; at 33.0 µM,28%
same,growth inhibition,[11]; [18],36%
same,growth inhibition,[11]; at 50.0 µM,53.6%
same,growth inhibition,[11]; at 100.0 µM,67%
same,growth inhibition,[16]; at 1.2 µM,-1%
same,growth inhibition,[16]; at 3.7 µM,3%
same,growth inhibition,[16]; at 11.0 µM,3%
same,growth inhibition,[16]; at 33.0 µM,27%
same,growth inhibition,[16]; at 100.0 µM,78% (active)

# Source: PubChem BioAssay (NCI)
